# Results filed as inconclusive are left out. Entries that show only a call come without a potency. Active and inactive are the calls of the source. Calls come from the whole dose curve; as a rule, active = well fitted inhibition curve with a large enough effect; inconclusive = small, poorly fitted or top-dose-only effect; inactive = no such curve, though single readings can be large or run the other way.
# Assay: qHTS assay for measurement of the activity of small molecule inhibitors on Zika virus induced Caspase-3 activity in human iPSC derived neural progenitor cells (hNPCs) (AID 1224857); note: nearly all actives have a fitted effect of over 65% in size
# Conditions: hNPCs ZIKV-induced caspase-3/7, Caspase-Glo luminescence, 6 h; series mostly up to 45.7 µM
# In short: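 Quantitative HTS format: human iPSC neural progenitors, 1 h compound pretreatment, ZIKV 2 FFU/cell for 6 h at 37 C. Percent inhibition derived from luminescent caspase-3/7 signal between uninfected and infected controls.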
# Potency is the fitted concentration of half-maximal effect.
row,SMILES,Potency
1,CCN(CC)CCNC(=O)COc1ccc(OC)cc1,inactive
2,CC(C)(Cc1c[nH]c2ccccc12)NCC(O)COc1ccccc1C#N (stereo unspecified),inactive
3,Cc1ccc(O)c([C@H](CCN(C(C)C)C(C)C)c2ccccc2)c1,inactive
4,CC(C)=CCOc1ccc(/C=C/C(=O)c2ccc(OCC=C(C)C)cc2OCC(=O)O)cc1,inactive
5,CC(=O)NCCCCCC(=O)O,inactive
6,C#C[C@]1(OC(C)=O)CC[C@H]2[C@@H]3CCC4=C/C(=N/O)CC[C@@H]4[C@H]3CC[C@@]21CC,inactive
7,Cc1ccc2c(Br)cc(Br)c(O)c2n1,inactive
8,O=C(O)CCC(=O)Nc1ccc(S(=O)(=O)Nc2nccs2)cc1,inactive
9,O=C1OC2(c3ccccc31)c1cc(Br)c(O)c(Br)c1Oc1c2cc(Br)c(O)c1Br,inactive
10,CCCCCN=C(N)N/N=C/c1c[nH]c2ccc(OC)cc12,inactive
11,O=C(O)P(=O)(O)O,inactive
12,c1ccc(CC2=NCCN2)cc1,inactive
13,CN(CCCN1c2ccccc2CCc2ccccc21)CC(=O)c1ccc(Cl)cc1,inactive
14,CN1CCN(c2cc3c(cc2F)c(=O)c(C(=O)O)cn3-c2ccc(F)cc2)CC1,inactive
15,O=C(Nc1ncc([N+](=O)[O-])s1)c1cccs1,inactive
16,NC(N)=NN=C(/C=C/c1ccc([N+](=O)[O-])o1)/C=C/c1ccc([N+](=O)[O-])o1,31.6 µM (active)
17,CCN(CC)CCNc1ccc(CO)c2sc3ccccc3c(=O)c12,inactive
18,O=c1[nH]c(=O)n([C@H]2C[C@H](O)[C@@H](CO)O2)cc1F,inactive

row,SMILES,Potency
1,Cc1cccc(C)c1NC(=O)CN1CCCC1,inactive
2,CC(O)Cn1cnc2c1c(=O)n(C)c(=O)n2C (stereo unspecified),inactive
3,C=C[C@H]1CN2CC[C@H]1C[C@H]2[C@H](O)c1ccnc2ccc(OC)cc12,inactive
4,O=C(CN1CCN(Cc2ccc3c(c2)OCO3)CC1)N1c2ccccc2Sc2ccccc21,inactive
5,Cc1cccc(C)c1NC(=O)CN1CCCCCC1,inactive
6,CC(C)NCC(O)c1ccc2ccccc2c1 (stereo unspecified),inactive
7,COc1cc(C)nc(-n2nc(C)cc2OC)n1,inactive
8,CC(C)(C)NCC(O)COc1cccc2c1C[C@H](O)[C@H](O)C2 (stereo partly specified),inactive
9,O=[N+]([O-])c1ccc(/C=N\O)o1,inactive
10,CCCCCCCCNC(C)C(O)c1ccc(SC(C)C)cc1 (stereo unspecified),inactive
11,CC(=O)O[C@H]1C[C@@H]2CC[C@@H]3[C@H](CC[C@@]4(C)[C@H]3C[C@H]([N+]3(C)CCCCC3)[C@@H]4OC(C)=O)[C@@]2(C)C[C@@H]1N1CCCCC1,inactive
12,COc1cc(C(=O)N2CCCCCCC2)cc(OC)c1OC,inactive
13,CN(C)CCN1C(=O)c2ccccc2N(C)c2ccccc21,inactive
14,Cc1cc2c(OCC(CNC(C)(C)C)OC(=O)c3ccccc3)cccc2[nH]1 (stereo unspecified),inactive
15,CC(=O)Nc1ccc(OC(=O)c2ccccc2OC(C)=O)cc1,inactive
16,O=C(Oc1cccc2cccnc12)c1ccccc1,inactive
17,NC(=S)N/N=C/c1cccnc1,inactive
18,C#C[C@]1(O)CC[C@H]2[C@@H]3CCC4=CC(=O)CC[C@@H]4[C@H]3CC[C@@]21CC,inactive

# Source: PubChem BioAssay (NCATS)
